Laboratory results: the supplement of paper PMC10849652
About 7,900 targets were measured; listed, in parts, are those with a hit and a random draw of the rest. About 0.6% of all pairs of compound and target were hits.

Compound: CCn1cc(-c2ccnc3[nH]c(-c4cccc(CN(C)C)c4)cc23)c(-c2ccc(NC(=O)N(C)C)cc2)n1
Assay: log2 fold change, soluble protein after heating vs DMSO (PISA); higher = thermal stabilisation; K562 cells, 10 uM, 30 min; active = over 0.2 and 3.5 SD of the protein, either way, in both replicates (recomputed)
Method in brief: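 K562 cells (2×10^6 cells/mL) were treated with 10 μM compound for 30 min, and aliquots were heated for 3 min over 48°C-58°C. Pooled aliquots were extracted in PBS with 0.5% NP-40 at 4°C, and the supernatant after 21,000xg for 90 min was measured by TMTpro 16plex LC-MS/MS with channel sums equalised. Reported thermal stability, relative to control samples and from duplicates, is a log2 fold change.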

Sequence of UniProt Q9BY66 (Q9BY66 whole entry, looked up): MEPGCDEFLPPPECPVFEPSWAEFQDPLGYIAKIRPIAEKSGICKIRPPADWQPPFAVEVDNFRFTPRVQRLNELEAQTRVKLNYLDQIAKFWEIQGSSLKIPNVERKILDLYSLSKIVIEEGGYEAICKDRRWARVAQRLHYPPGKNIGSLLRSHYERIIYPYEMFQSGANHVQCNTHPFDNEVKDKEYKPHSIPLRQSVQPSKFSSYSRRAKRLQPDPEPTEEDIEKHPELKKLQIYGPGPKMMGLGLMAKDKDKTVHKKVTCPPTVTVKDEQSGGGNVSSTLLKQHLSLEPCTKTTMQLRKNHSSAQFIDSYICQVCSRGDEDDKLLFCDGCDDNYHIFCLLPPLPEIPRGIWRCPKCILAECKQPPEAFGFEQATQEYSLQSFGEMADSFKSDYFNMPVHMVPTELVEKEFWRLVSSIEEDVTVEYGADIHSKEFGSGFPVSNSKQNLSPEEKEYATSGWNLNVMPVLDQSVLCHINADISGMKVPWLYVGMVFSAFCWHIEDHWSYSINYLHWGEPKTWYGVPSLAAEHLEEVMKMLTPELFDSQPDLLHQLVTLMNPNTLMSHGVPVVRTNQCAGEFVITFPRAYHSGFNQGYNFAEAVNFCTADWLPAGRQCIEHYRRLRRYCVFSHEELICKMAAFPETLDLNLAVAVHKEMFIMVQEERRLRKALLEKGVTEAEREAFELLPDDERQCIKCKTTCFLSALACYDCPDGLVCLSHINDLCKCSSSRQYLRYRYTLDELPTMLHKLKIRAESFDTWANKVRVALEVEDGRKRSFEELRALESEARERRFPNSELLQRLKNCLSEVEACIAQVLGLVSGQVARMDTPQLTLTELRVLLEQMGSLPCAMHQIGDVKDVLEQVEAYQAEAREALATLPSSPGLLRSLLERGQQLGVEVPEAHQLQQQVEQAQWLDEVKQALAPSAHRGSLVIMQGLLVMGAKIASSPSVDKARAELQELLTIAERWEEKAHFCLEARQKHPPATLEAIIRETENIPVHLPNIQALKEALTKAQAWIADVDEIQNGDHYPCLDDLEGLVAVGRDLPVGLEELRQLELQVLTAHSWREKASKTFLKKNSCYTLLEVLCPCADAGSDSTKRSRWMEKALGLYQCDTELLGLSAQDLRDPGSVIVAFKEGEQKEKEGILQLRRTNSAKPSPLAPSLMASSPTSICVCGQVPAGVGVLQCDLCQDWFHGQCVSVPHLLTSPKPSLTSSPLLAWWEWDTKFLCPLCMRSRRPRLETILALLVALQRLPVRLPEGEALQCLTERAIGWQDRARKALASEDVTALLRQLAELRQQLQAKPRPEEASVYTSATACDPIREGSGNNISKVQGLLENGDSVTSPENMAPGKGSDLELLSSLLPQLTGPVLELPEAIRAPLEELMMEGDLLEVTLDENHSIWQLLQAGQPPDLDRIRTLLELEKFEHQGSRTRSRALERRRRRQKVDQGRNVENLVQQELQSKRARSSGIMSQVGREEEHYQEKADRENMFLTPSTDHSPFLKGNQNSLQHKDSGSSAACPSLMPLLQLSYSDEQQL
Sequence of UniProt Q9BQK8 (Q9BQK8 whole entry, looked up): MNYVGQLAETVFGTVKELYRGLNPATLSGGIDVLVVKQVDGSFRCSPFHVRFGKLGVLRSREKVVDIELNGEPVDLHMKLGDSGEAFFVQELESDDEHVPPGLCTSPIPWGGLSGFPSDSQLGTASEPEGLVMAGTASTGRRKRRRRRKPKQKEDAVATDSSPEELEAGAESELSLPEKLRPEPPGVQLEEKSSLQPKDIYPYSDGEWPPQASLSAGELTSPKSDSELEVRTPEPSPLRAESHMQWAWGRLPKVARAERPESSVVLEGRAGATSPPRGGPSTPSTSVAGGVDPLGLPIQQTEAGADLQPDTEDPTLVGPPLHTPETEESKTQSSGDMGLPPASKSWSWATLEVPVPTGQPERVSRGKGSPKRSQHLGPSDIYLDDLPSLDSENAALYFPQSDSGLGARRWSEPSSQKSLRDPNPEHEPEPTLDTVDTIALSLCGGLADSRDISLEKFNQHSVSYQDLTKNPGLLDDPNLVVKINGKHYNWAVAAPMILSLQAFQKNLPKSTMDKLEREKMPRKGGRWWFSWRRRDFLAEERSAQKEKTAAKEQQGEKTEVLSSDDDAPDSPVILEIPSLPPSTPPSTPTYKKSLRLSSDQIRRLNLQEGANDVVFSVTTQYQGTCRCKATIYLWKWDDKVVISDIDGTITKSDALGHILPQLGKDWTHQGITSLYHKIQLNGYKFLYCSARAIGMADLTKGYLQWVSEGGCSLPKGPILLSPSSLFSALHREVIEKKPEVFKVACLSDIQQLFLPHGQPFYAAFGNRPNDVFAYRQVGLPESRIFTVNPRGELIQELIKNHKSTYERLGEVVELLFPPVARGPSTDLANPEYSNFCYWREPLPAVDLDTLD
Sequence of UniProt Q07666 (Q07666 whole entry, looked up): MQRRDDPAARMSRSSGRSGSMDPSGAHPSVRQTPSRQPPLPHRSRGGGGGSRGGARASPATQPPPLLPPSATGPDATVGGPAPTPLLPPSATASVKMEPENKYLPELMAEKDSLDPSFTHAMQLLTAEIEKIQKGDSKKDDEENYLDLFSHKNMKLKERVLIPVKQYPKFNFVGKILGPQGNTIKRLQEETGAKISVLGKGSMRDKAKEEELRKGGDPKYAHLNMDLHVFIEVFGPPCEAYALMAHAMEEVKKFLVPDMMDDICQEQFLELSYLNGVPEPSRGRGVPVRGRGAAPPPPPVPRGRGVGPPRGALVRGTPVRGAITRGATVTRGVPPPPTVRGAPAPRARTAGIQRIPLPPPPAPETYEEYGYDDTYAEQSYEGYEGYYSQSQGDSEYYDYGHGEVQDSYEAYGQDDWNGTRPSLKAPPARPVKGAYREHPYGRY
Sequence of UniProt P32019 (P32019 whole entry, looked up): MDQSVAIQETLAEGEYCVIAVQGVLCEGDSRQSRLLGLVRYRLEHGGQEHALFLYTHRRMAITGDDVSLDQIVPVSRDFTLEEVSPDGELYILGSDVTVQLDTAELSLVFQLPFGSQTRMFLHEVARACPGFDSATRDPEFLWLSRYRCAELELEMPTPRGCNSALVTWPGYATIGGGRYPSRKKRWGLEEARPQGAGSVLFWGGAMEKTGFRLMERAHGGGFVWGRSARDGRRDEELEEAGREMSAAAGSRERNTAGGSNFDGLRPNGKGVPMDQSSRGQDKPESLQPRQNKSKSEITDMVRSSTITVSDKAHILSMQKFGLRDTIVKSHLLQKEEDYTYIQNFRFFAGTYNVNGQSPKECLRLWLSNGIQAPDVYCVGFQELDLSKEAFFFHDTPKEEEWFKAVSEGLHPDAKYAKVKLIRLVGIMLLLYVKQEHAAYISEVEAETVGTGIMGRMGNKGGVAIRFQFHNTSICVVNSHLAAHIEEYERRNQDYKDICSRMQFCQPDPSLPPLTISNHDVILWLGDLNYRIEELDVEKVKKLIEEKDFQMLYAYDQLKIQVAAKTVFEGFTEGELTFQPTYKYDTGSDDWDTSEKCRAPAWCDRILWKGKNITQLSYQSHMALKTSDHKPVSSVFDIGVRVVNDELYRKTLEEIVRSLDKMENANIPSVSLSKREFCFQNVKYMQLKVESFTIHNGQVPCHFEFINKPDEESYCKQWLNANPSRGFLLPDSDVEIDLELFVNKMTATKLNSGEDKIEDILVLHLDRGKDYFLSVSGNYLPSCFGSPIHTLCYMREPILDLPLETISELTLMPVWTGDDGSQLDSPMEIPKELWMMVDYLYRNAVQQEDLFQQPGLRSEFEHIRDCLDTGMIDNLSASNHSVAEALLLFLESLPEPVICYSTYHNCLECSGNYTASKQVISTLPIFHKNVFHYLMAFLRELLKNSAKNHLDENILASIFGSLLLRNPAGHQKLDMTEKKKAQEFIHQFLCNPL
Sequence of UniProt Q9UIQ6 (Q9UIQ6 whole entry, looked up): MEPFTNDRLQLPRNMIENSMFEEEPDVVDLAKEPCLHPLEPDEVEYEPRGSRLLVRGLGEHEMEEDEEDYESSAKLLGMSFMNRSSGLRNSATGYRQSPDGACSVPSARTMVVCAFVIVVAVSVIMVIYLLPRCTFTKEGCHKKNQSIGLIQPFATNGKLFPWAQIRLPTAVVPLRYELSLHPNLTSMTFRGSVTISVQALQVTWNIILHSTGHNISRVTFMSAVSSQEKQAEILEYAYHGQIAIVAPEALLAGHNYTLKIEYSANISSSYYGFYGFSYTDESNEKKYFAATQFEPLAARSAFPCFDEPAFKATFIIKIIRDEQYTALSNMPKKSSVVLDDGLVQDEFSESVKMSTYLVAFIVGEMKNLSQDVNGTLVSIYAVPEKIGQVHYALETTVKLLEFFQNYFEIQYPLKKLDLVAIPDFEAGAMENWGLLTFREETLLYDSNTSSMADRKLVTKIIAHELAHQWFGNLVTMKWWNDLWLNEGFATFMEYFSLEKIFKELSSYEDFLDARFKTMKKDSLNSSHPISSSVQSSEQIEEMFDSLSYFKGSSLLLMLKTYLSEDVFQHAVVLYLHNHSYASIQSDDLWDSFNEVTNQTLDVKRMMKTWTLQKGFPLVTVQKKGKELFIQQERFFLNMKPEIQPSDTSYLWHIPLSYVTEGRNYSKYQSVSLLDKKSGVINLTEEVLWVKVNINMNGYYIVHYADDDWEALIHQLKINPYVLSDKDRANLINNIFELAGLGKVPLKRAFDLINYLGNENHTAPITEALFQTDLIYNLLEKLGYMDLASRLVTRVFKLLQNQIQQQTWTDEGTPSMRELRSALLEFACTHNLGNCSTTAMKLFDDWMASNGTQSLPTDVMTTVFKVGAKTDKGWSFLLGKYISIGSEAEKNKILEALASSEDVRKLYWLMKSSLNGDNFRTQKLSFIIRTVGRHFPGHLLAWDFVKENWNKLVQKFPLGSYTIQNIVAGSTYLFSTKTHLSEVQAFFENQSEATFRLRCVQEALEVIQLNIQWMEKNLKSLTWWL
Sequence of UniProt P33947 (P33947 whole entry, looked up): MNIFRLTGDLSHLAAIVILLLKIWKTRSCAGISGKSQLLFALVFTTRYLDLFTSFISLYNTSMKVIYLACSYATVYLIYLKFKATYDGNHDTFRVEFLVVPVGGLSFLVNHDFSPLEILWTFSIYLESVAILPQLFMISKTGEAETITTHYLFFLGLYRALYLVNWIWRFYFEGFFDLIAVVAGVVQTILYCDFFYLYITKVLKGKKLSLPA

log2 fold change, inactive:
IWS1 (UniProt Q96ST2) 0.021
LUC7L2 (UniProt Q9Y383) -0.003
MARK3 (UniProt P27448) -0.019
MIEF1 (UniProt L0R8F8) -0.065
KIF11 (UniProt P52732) 0.023
LPIN3 isoform 2 (UniProt Q9BQK8) -0.078
INPP5B (UniProt P32019) 0.031
LNPEP (UniProt Q9UIQ6) -0.02
KDM1A isoform 2 (UniProt O60341) -0.111
IPO13 (UniProt O94829) -0.084
MIEF1 (UniProt Q9NQG6) 0.019
KDELR2 (UniProt P33947) -0.016
KTN1 (UniProt Q86UP2) 0.084
KHDRBS1 (UniProt Q07666) -0.096
KSR1 (UniProt Q8IVT5) 0.178
LUC7L3 (UniProt O95232) 0
LAMP2 (UniProt P13473) 0.019
MED1 (UniProt Q15648) -0.04
MICU2 (UniProt Q8IYU8) -0.046
ILK (UniProt Q13418) -0.052
KIF13A (UniProt Q9H1H9) -0.068
KIF3A (UniProt Q9Y496) -0.093
KDM5D isoform 3 (UniProt Q9BY66) 0.034
